IL-1B inflam inh – inhibitors of inflammasome signaling (IL-1 beta secretion); THP-1 LPS/ATP IL-1B secretion, AlphaLISA, 16 h; active compounds read low; activity change, % at 57.5 µM; 360,000 compounds, 4.7% hits; AID 743279; in the data active = activity change below about -50%; inconclusive = mostly about -30% to -49%
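Secreted IL-1B measured by AlphaLISA bead assay after 16 h compound exposure of THP-1 cells; compounds (final up to 57.5 uM) added 1 h before LPS (250 ng/mL) and ATP (1.25 mM) stimulation; lower signal means less secretion.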
TDP1 cell CPT – DT40-hTDP1 cell growth loss with CPT; 420,000 compounds, 12% hits; chicken DT40 Tdp1-/-;hTDP1 cells + 20 nM CPT, ATP luminescence, 48 h; Potency, µM (series often up to 46.2 µM), without a hit: top-dose activity change, negative = growth inhibition, usual class: inhibitors; note: potency is the fitted concentration of half-maximal effect; nearly all actives have a fitted effect of over 55% in size
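Cell growth measured by CellTiter-Glo luminescence after a minimum 48 h, 37 C compound exposure with 20 nM CPT in Tdp1-knockout DT40 cells stably expressing hTDP1, seeded 400/well; qHTS titration format.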
HT1080-NT tox – kills 2HG-producing HT-1080-NT fibrosarcoma cells. HT-1080-NT fibrosarcoma viability, CellTiter-Glo ATP luminescence, 48 h. Potency, µM (series often up to 46.1 µM), inactives show at the top dose activity, negative = less viability, actives largely listed as cytotoxic. 360,000 compounds, 1.6% hits. AID 686970;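 note: NT is the 2HG producing partner of a matched IDH1 knockdown line; potency is the fitted concentration of half-maximal effect; 0% = DMSO-treated cells and -100% = media-only wells without cells; nearly all actives have a fitted effect of over 55% in size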
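750 cells/well, RPMI + 5% FBS; 2 h settle, compound pin-transfer, 48 h at 37 degrees C. CellTiter-Glo 10 min RT, luminescence. Normalized to DMSO and media-only wells.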
12-LOX inh – inhibitors of human 12S-lipoxygenase ALOX12 | purified 12hLO, xylenol orange hydroperoxide absorbance | Potency, µM (doses to about 108 µM), without a hit: at the highest dose activity change, negative = inhibition, hits mostly inhibitors | 580,000 compounds, 1.1% hits | AID 1671190; note: potency is the fitted concentration of half-maximal effect
Target sequence (P18054 whole entry, looked up): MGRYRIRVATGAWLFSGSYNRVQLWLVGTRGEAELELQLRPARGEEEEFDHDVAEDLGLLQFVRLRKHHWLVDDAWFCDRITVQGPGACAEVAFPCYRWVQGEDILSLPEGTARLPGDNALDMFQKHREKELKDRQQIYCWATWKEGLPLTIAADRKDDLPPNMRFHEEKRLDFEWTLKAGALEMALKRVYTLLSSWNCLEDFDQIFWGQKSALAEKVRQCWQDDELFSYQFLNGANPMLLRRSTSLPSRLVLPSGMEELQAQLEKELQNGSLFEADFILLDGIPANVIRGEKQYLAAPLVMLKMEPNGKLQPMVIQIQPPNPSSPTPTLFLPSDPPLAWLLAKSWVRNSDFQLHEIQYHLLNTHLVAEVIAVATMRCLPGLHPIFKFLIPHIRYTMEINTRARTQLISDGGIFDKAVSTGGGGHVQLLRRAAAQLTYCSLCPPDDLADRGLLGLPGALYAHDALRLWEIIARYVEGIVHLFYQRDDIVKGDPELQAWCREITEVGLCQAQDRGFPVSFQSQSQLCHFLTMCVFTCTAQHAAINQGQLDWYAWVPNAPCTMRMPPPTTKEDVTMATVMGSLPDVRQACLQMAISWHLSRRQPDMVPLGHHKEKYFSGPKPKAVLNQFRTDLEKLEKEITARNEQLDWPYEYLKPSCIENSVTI
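Purified human 12hLO at 150 nM in 25 mM Hepes, 0.01% Triton X-100, pH 7.0, preincubated 15 min at room temperature with compound. Reaction started with 40 uM arachidonic acid, 30 min at room temperature. Hydroperoxide measured by Fe-xylenol orange, 573/405 nm absorbance ratio.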
DT40 TDP1 no CPT – qHTS for Inhibitors of human tyrosyl-DNA phosphodiesterase 1 (TDP1): qHTS in cells in absence of CPT | DT40 Tdp1-/- hTDP1 cells, no CPT, ATP luminescence, 48 h | Potency, µM (highest dose often 46.2 µM), without a hit: top-dose activity change, negative = growth inhibition, usual class: inhibitors | 420,000 compounds, 15% hits; note: potency is the fitted concentration of half-maximal effect; nearly all actives have a fitted effect of over 55% in size
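A cellular qHTS used chicken DT40 cells lacking endogenous Tdp1 but carrying stably transfected human TDP1. Compounds were applied without camptothecin, and cell growth kinetics were judged by ATP-dependent luminescence after ≥48 hr.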
HT1080 IDH1KD tx – HT-1080 IDH1 knockdown cell toxicity (counter line) | HT-1080 IDH1 knockdown viability, ATP luminescence, 48 h | Potency, µM (titrated, usually from 46.1 µM), for the others: at the top dose activity, negative = toxicity, most hits filed as cytotoxic | 360,000 compounds, 2% hits;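 note: potency is the fitted concentration of half-maximal effect; 0% = DMSO wells and -100% = cell-free medium wells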
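Assay cells: HT-1080 with IDH1 knockdown, 750 per well, RPMI/5% FBS. Exposure: 48 h at 37 °C following 2 h pre-incubation. Read: CellTiter-Glo luminescence; fitted concentration-response, curve class assigned.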
An asterisk follows results filed as active; u = inconclusive; x = not tested or not shown; [ ] = remark or other dose. This excerpt belongs to a sample that is enriched for hits. Unless noted, calls come from the whole dose curve; as a rule, active = well fitted curve in the direction sought with a large enough effect; inconclusive = small, poorly fitted or top-dose-only effect, or another doubt; inactive = no such curve, though single readings can be large; an effect the other way counts as inactive or inconclusive. Unless noted, % is set by controls: 0 for no effect and ±100 for the full control effect.

SMILES	IL-1B inflam inh	TDP1 cell CPT	HT1080-NT tox	12-LOX inh	DT40 TDP1 no CPT	HT1080 IDH1KD tx
COC(=O)c1ccccc1NC(=O)CN(c1ccnn1C(C)C)S(=O)(=O)c1ccccc1	x	x	x	24%	x	x
COc1ccc(CCNCc2c(OC)ccc3ccccc23)cc1OC	u	16µM*	u	u	u	u
CCC(CC)C(=O)Nc1cccc(-c2nc3ccccc3s2)c1	x	21µM*	x	-24%	u	x
CCn1c(C)c(C)c2cc(C(=O)NCCc3ccco3)ccc21	u	-13%	4%	-11%	-2%	0%
Cc1ccc(Cl)cc1NC(=O)Cn1c(=O)n(Cc2ccccc2)c(=O)c2oc3ccccc3c21	x	u	x	-14%	u	x
Cc1ccc(C(=O)NCc2nnc3c(-c4nc(C5CC5)no4)cccn23)cc1F	x	x	x	46%	x	x
COc1cc(C=CC(=O)OCC=Cc2ccc3c(c2)OCO3)cc(OC)c1OC	-9	u	0%	3%	u	-2%
CCCCn1c(N2CCC(Cc3ccccc3)CC2)nc2c1c(=O)[nH]c(=O)n2C	u	23µM*	u	-21%	21µM*	u
COc1cccc(C(CNC(=O)c2ccc(Cl)c(S(=O)(=O)N3CCCC3)c2)N(C)C)c1 (stereo not given)	-14	u	0%	180%	21µM*	9%
O=C(NCc1cccc(Cl)c1)C1CCCN(c2ncnc3c2nc2n3CCCCC2)C1 (stereo not given)	u	-1%	11%	-2%	12µM*	-8%
OC1(c2ccc(Cl)c(C(F)(F)F)c2)CCN(CCCC(c2ccc(F)cc2)c2ccc(F)cc2)CC1	x	2.7µM*	x	u	3µM*	x
COc1ccc(C2C=C(c3ccccc3)Nc3nc(NC(=O)/C=C/c4ccc(Cl)cc4)nn32)cc1 (stereo not given)	x	15µM*	x	-5%	12µM*	x
CCOc1ccc(NC(=O)NCCN2CCN(c3cccc(C)c3C)CC2)cc1	-3	21µM*	1%	0%	21µM*	2%
O=C(CCc1nc2cccnc2n1Cc1cccs1)Nc1cccc(C(F)(F)F)c1	x	16µM*	x	-15%	10µM*	x
CCOc1cc(C)c(Cl)cc1S(=O)(=O)n1cnc2ccccc21	3	-28%	-2%	u	u	-8%
COCCn1c(=O)c(-c2cn(C)c3ccccc23)nc2cncnc21	x	2%	x	0%	-13%	x
CCC(CC)C(=O)N1CCC(OC2CCN(C)CC2)CC1	x	x	x	62%	x	x
O=C1COc2ccc(-c3cc(-c4ccccc4)c4c(n3)-c3cc(Cl)ccc3OC4)cc2N1	x	3.3µM*	x	-1%	1.2µM*	x
Cc1ccc(NC(=O)Cn2cc(C(=O)c3ccco3)c3ccccc32)cc1C	x	u	x	-18%	18µM*	x
Cc1onc(-c2ccccc2)c1C(=O)OCC(=O)c1ccccc1	21	-1%	1%	0%	u	-5%
O=C(NCc1nnc2n1C(C(=O)NCc1cccnc1)CC2)Nc1cccnc1 (stereo not given)	x	x	x	2%[6.33 µM]	x	x
CN1CCc2c(sc3c2C(=O)NC(c2ccccc2)N3)C1 (stereo not given)	-6	u	8%	73%	23µM*	14%
CN1CC2(CCN(C(=O)C3CCCC3)CC2)CC1C(=O)N1CCOCC1 (stereo not given)	x	x	x	39%	x	x
COc1ccc(N2CCN(C(CNS(=O)(=O)c3ccc(OC)c(C)c3)c3ccco3)CC2)cc1 (stereo not given)	x	u	x	-19%	23µM*	x
COc1ccccc1NC(=O)C(=O)NCCC1CCCCN1S(=O)(=O)c1cccs1 (stereo not given)	-17	29µM*	-22%	-2%	18µM*	-17%
SMILES	IL-1B inflam inh	TDP1 cell CPT	HT1080-NT tox	12-LOX inh	DT40 TDP1 no CPT	HT1080 IDH1KD tx
C#CCOCCOCCOCCNc1nc(N2CCN(C(=O)Cn3cc(CCO)nn3)CC2)nc(N2CCN(C(=O)[C@H](CCCCN)n3cc(CC(C)O)nn3)CC2)n1 (stereo not given in full)	36	4%	9%	u	15%	5%
CCc1ccc(NC(=O)CN2C(=O)CSc3ccc(S(=O)(=O)N(C)C)cc32)cc1	x	-13%	x	-22%	-21%	x
Cc1cccc2sc(NC(=O)C3c4ccccc4Oc4ccccc43)nc12	-5	12µM*	-25%[9.24 µM]	-16%	u	u
O=C(c1cnc[nH]1)N1CC(F)(F)C[C@H]1c1nc(C2CC2)no1	x	x	x	2%	x	x
N#Cc1ccc(NCCNC(=O)c2nccnc2N)nc1	x	x	x	-18%	x	x
CCOC(=O)C1(Cc2ccccc2)CCN(Cc2csc(C(C)=O)c2)CC1	-61*	-24%	-6%	11%	u	-14%
N#Cc1ccc(COC(=O)c2cnc(Cl)c(Cl)c2)cc1	-88*	17%	1%	-8%	-19%	1%
COc1ccc(C(=O)N[C@@H]2CN(C)C[C@H]2CN(C)C)c(C)c1	x	x	x	103%	x	x
O=c1[nH]c2ccc(Cl)cc2c(-c2ccccc2)c1SC(=S)N1CCOCC1	u	u	16µM*	0%	u	u
O=C(N/N=C/c1ccc([N+](=O)[O-])o1)C1CC1	13	7.3µM*	-13%	-14%	23µM*	u
O=C(Nc1ccc2nc(SCC(=O)N3CCc4ccccc43)sc2c1)c1cccc(Cl)c1	x	u	x	-22%	u	x
CN(C)c1ccc(-c2cncnc2NCc2cccnc2)cc1	x	u	x	-7%	-29%	x
Cc1cc(C)nc(-n2nc(C)cc2NC(=O)CNCc2ccccc2)n1	35	-29%	1%	-14%	u	-4%

Source: PubChem BioAssay
